{"source": "PubChem BioAssay AID431", "about": "(Sanford-Burnham Center for Chemical Genomics, 2006)", "note": "Screen size: about 63,000 compounds; about 1,100 (1.7%) were called active. The sample holds actives, similar compounds and a random draw of the others, so the mix is not that of the screen.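 The calls were made as follows: active = compounds whose percent cytotoxicity in the single-dose primary screen, scaled between solvent and toxic-drug controls, exceeds 50; inactive = the rest.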 Entries with a potency or affinity are not part of this list."}
{"assay": "viability loss of HPDE-C7K cells – cell-based, fluorescence, HTS, primary screen (AID 431);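 also: 0% = DMSO solvent wells and 100% = doxorubicin-treated wells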", "details": "HPDE-C7K KRASV12 cells, Alamar Blue viability, 48 h; at 10 µM; active compounds read high"}
{"smiles": "CC(C)(C)NC(=O)NC(=O)COC(=O)COc1ccc2c(c1)CCC2", "cytotoxicity": "-4.8% (inactive)"}
{"smiles": "CC(=O)Nc1ccc(S(=O)(=O)N2CCN(c3cc(C)nc4ccccc34)CC2)cc1", "cytotoxicity": "-3.8% (inactive)"}
{"smiles": "Cc1cc2ccccc2c(=O)[nH]1", "cytotoxicity": "3% (inactive)"}
{"smiles": "CCOC(=O)c1cc2c(c(CSc3nc4ccccc4c(=O)n3Cc3ccco3)c1)OCOC2", "cytotoxicity": "62.1% (active)"}
{"smiles": "Cc1nc2c(c(=O)n1CCC1=CCCCC1)c1nc3ccccc3nc1n2/N=C/c1ccco1", "cytotoxicity": "63.1% (active)"}
{"smiles": "O=C(O)CCC(=O)Nc1nnc(C(F)(F)F)s1", "cytotoxicity": "-6.4% (inactive)"}
{"smiles": "Cn1ccnc1Sc1nnnn1-c1ccccc1", "cytotoxicity": "-9.8% (inactive)"}
{"smiles": "COc1ccc(C2CC(c3cc(Br)ccc3F)n3nnnc3N2)cc1", "note": "(stereo not given)", "cytotoxicity": "1.9% (inactive)"}
{"smiles": "Cc1ccc(Cn2c(=N)c(C(=O)NCc3ccco3)cc3c(=O)n4ccccc4nc32)cc1", "cytotoxicity": "-6.4% (inactive)"}
{"smiles": "Cc1ccc(CNc2ccc3c(c2)OCO3)cc1", "cytotoxicity": "28.9% (inactive)"}
{"smiles": "CN(C)c1ncc(C(=O)O)cn1", "cytotoxicity": "21.7% (inactive)"}
{"smiles": "CC1CCN(CC(O)COC2CCC(C(C)(C)C)CC2)CC1", "note": "(stereo not given)", "cytotoxicity": "50.3% (active)"}
{"smiles": "CCC(=O)NC1(C(F)(F)F)C(=O)Nc2c1c(=O)n(C)c(=O)n2C", "note": "(stereo not given)", "cytotoxicity": "-2.3% (inactive)"}
{"smiles": "CC(=O)N(c1ccc2oc(=O)sc2c1)S(=O)(=O)c1cccs1", "cytotoxicity": "14.7% (inactive)"}
{"smiles": "COc1ccc(NC(=O)C2CCN(S(=O)(=O)c3ccc(C)cc3)CC2)cc1OC", "cytotoxicity": "-26.5% (inactive)"}
{"smiles": "COc1cccc(C2/C(=C(\\O)c3ccc(OC)c(OC)c3)C(=O)C(=O)N2c2cc(C)on2)c1", "note": "(stereo not given)", "cytotoxicity": "19.3% (inactive)"}
{"smiles": "Cc1cc(Nc2ccccc2C(=O)O)nc2nc3ccccc3c(=O)n12", "cytotoxicity": "-5.3% (inactive)"}
{"smiles": "O=C(NCCN1CCN(c2ccccc2F)CC1)C1c2ccccc2C(=O)N2CCc3ccccc3C12", "note": "(stereo not given)", "cytotoxicity": "-3.5% (inactive)"}
{"smiles": "COc1ccc(Nc2nc(OC)nc(N3CCN(c4ccc(OC)cc4)CC3)n2)cc1", "cytotoxicity": "8.4% (inactive)"}
{"smiles": "CC(C)CNC(=O)c1c(N)n(/N=C/c2cccnc2)c2nc3ccccc3nc12", "cytotoxicity": "1.6% (inactive)"}
{"smiles": "Cc1oc(-c2cccc(Cl)c2)nc1CN1CCC(C(=O)NCC2CCCO2)CC1", "note": "(stereo not given)", "cytotoxicity": "21.4% (inactive)"}
{"smiles": "CCN(CC)S(=O)(=O)c1ccc(NC(=O)Cn2c(=O)oc3ccccc32)cc1", "cytotoxicity": "1.6% (inactive)"}
{"smiles": "Cc1ccc(Cl)cc1NC(=O)CC(O)(C(F)(F)F)C(F)(F)F", "cytotoxicity": "57.3% (active)"}
{"smiles": "CCn1c(=NC(=O)CSC(C)=O)sc2cc(F)ccc21", "cytotoxicity": "-9.8% (inactive)"}
{"smiles": "COc1ccc(CCNC(=O)c2cnccn2)cc1", "cytotoxicity": "-0.7% (inactive)"}
{"smiles": "CCO/C=N/c1c(C#N)c(CC#N)nn1-c1ccccc1", "cytotoxicity": "-4.3% (inactive)"}
{"smiles": "CC(C)Cc1cc(C(=O)O)n[nH]1", "cytotoxicity": "9.9% (inactive)"}
{"smiles": "Cc1cc(NC(=O)NC(=O)c2cccc(OC(F)(F)C(F)F)c2)n[nH]1", "cytotoxicity": "-3.6% (inactive)"}
{"smiles": "CSc1nc2ccc(NS(=O)(=O)c3ccc(Cl)s3)cc2s1", "cytotoxicity": "54.6% (active)"}
{"smiles": "CCOC(=O)c1ccc(NC(=O)C2CCN(S(=O)(=O)c3ccccc3)CC2)cc1", "cytotoxicity": "6.6% (inactive)"}
{"smiles": "COCCCNC(=O)CS(=O)(=O)Cc1nc(-c2ccccc2C)oc1C", "cytotoxicity": "-5.9% (inactive)"}
{"smiles": "CCCCn1c2c(c3ccccc31)CCc1nonc1-2", "cytotoxicity": "14.8% (inactive)"}
{"smiles": "N#Cc1c(/N=C/c2ccco2)oc(-c2ccccc2)c1-c1ccccc1", "cytotoxicity": "78.7% (active)"}
{"smiles": "COc1ccc(OC)c2[nH]c(=O)c(CCNC(=O)CC(C)C)cc12", "cytotoxicity": "-6.6% (inactive)"}
{"smiles": "Cc1c(C(=O)N2CCOCC2)[nH]c2c1C(=O)CC(c1ccc(Cl)cc1)C2", "note": "(stereo not given)", "cytotoxicity": "-7.4% (inactive)"}
{"smiles": "O=C(Nc1ccccc1C(F)(F)F)c1cc(S(=O)(=O)N2CCOCC2)ccc1F", "cytotoxicity": "24.1% (inactive)"}
{"smiles": "COC(=O)C(C)Sc1nc2c(c(=O)[nH]c(=O)n2C)n1CCCc1ccccc1", "note": "(stereo not given)", "cytotoxicity": "-4.9% (inactive)"}
{"smiles": "CC1(C)CC(=O)C2=C(C1)Oc1ncn(CCCn3ccnc3)c(=N)c1C2c1ccccc1", "note": "(stereo not given)", "cytotoxicity": "9.8% (inactive)"}
{"smiles": "CCOC(=O)C1=C(C)NC(SCC(=O)Nc2nc(C)cs2)=C(C#N)C1c1cccs1", "note": "(stereo not given)", "cytotoxicity": "92.7% (active)"}
{"smiles": "COc1ccc(CNc2oc(-c3ccccc3)nc2C#N)cc1", "cytotoxicity": "3.8% (inactive)"}
{"smiles": "C=CCn1c(N)c(C(=O)OC(C)(C)C)c2nc3ccccc3nc21", "cytotoxicity": "62.9% (active)"}
{"smiles": "Cc1sc2nc(SCC(=O)c3cc(C)n(CC4CCCO4)c3C)n(C(C)C)c(=O)c2c1C", "note": "(stereo not given)", "cytotoxicity": "22.2% (inactive)"}
{"smiles": "O=C(N1CCOCC1)N1CCN(S(=O)(=O)N2CCOCC2)CC1", "cytotoxicity": "-4.2% (inactive)"}
{"smiles": "CN1CCc2nc(SCC(=O)Nc3ccc(F)cc3)c(C#N)cc2C1", "cytotoxicity": "-5% (inactive)"}
{"smiles": "c1ccc(Nc2ccccc2Nc2ccccn2)nc1", "cytotoxicity": "-10.1% (inactive)"}
{"smiles": "CCn1cc(C(=O)NCCCN(C)C)c(=O)c2cc(F)c(N3CCN(C)CC3)cc21", "cytotoxicity": "-0.3% (inactive)"}
{"smiles": "N#Cc1c(NC(=O)Cn2c(=O)oc3ccccc32)oc(-c2ccccc2)c1-c1ccccc1", "cytotoxicity": "52% (active)"}
{"smiles": "COc1cccc(OCc2nc3ccccc3[nH]2)c1", "cytotoxicity": "10.6% (inactive)"}
{"smiles": "COC(=O)CSc1nnc(CCc2nc3ccccc3[nH]2)n1C", "cytotoxicity": "-3.8% (inactive)"}
{"smiles": "CCCCCc1c(C)nc(Nc2nc(C)c3cc(OC)ccc3n2)[nH]c1=O", "cytotoxicity": "9.7% (inactive)"}
{"smiles": "COc1ccccc1NC(=O)CN1CCC(n2nnc3cc(F)ccc32)CC1", "cytotoxicity": "-3.1% (inactive)"}
{"smiles": "NC1=NC2(CCN(Cc3ccccc3)CC2)n2c(nc3ccccc32)N1", "cytotoxicity": "1% (inactive)"}
{"smiles": "O=C(Nc1ccc(Cl)cc1)N1CCN(c2ccc3nnc(-c4ccc(F)cc4)n3n2)CC1", "cytotoxicity": "58.7% (active)"}
{"smiles": "O=C(c1cc(-c2ccccc2)nc2ccccc12)N1CCN(c2ccccn2)CC1", "cytotoxicity": "27.1% (inactive)"}
{"smiles": "O=C(CSc1nc2ccccc2[nH]1)N1CCCCC1", "cytotoxicity": "0.6% (inactive)"}
{"smiles": "COc1ccc(NC(=O)CN(c2ccccc2)S(=O)(=O)N(C)C)cc1OC", "cytotoxicity": "-4.2% (inactive)"}
{"smiles": "Cc1ccc(NC(=O)Cn2c(=O)n(Cc3ccco3)c(=N)c3c4c(sc32)COC(C)(C)C4)cc1", "cytotoxicity": "23% (inactive)"}
{"smiles": "COc1ccccc1NC(=O)C1=C(C)NC(SCC(=O)c2ccccc2)=C(C#N)C1c1ccco1", "note": "(stereo not given)", "cytotoxicity": "27.2% (inactive)"}
{"smiles": "CCOC(=O)c1c(CN2CCN(CCO)CC2)n(C)c2cc(Br)c(OC)cc12", "cytotoxicity": "98.7% (active)"}
{"smiles": "O=C1[C@@H]2Cc3ccccc3CN2C(=O)N1c1cccc(F)c1", "cytotoxicity": "-8.3% (inactive)"}
{"smiles": "CCCCN1Cc2cc(C(=O)c3cc(F)ccc3O)cnc2NC1=O", "cytotoxicity": "6.7% (inactive)"}
{"smiles": "CCN1CCN(Cc2nc(N)nc(Nc3ccc(C)c(C)c3)n2)CC1", "cytotoxicity": "-24.7% (inactive)"}
{"smiles": "O=c1[nH]nc2c3ccccc3cnn12", "cytotoxicity": "-22% (inactive)"}
{"smiles": "CCOC(=O)Nc1ccc2c(c1)Sc1ccccc1N2C(=O)CCN1CCOCC1", "cytotoxicity": "1.2% (inactive)"}
{"smiles": "CCOC(=O)c1c(-c2cccs2)csc1NC(=O)CCCC(=O)O", "cytotoxicity": "25.9% (inactive)"}
